Compound activity: PubChem BioAssay, several laboratories
CYP2C9 inhib – inhibitors of human CYP2C9; P11712; AID 777; CYP2C9 Supersomes, luciferin-H conversion, luminescence; inhibition, % at 5 µM; 96,000 tested, 20% active;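 active = blocking of liver enzyme CYP2C9 beyond about 50% at 5 µM, limit read from the data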
CYP2C9 act – CYP2C9 (human) activation | P11712 | recombinant CYP2C9, luciferin-H conversion, luminescence; stronger effect = higher value; factor 1 = untreated enzyme, 0 = blocked | activation factor at 5 µM | 96,000 tested, 1.4% active;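 active = activation factor of 2 or more for CYP2C9 at a 5 µM dose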;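 note: 0 = sulfaphenazole-blocked wells and 1 = vehicle-only wells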
CYP2C19 act – cytochrome P450 2C19 (human) activation; P33261; activation factor at 5 µM; recombinant CYP2C19, luciferin-H EGE luminescence; stronger effect = higher value; 0 = fully inhibited enzyme, 1 = untreated enzyme; 96,000 tested, under 10 active;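 active = activation factor of at least 2 at 5 µM in the primary screen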;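 note: 0 = wells with 2.5 mM tranylcypromine and 1 = vehicle-only wells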
Target sequence (P33261 whole entry, looked up): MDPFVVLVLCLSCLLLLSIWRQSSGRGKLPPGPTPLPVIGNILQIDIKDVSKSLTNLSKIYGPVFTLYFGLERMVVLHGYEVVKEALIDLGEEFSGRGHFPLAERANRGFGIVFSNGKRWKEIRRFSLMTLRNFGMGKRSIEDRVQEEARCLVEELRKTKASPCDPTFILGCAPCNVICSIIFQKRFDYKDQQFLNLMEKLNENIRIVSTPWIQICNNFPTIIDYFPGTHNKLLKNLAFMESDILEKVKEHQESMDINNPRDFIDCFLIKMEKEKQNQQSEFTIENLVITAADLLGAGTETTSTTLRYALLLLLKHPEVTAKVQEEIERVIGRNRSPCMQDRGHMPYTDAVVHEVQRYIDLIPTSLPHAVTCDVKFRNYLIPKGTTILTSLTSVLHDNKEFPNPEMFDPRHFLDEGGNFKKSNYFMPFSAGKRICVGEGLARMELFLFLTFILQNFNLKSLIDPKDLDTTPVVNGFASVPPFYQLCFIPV
Cav32 inh – inhibitors of human Cav3.2 T-type calcium channel; O95180; Cav3.2-expressing cells, Fluo-4 calcium fluorescence FDSS; stronger effect = lower value; 100,000 tested, 4% active; B-score at 10 µM;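 active = single-dose well whose peak fluorescence ratio is a statistical outlier from its plate by either plate-standardised score or position-corrected B-score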
CYP2C19 inh – human CYP2C19 inhibition | CYP2C19 Supersomes, luciferin-H EGE luminescence, 30 min | AID 778 | 96,000 tested, 21% active | P33261 | inhibition, % at 5 µM;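 active = CYP2C19 inhibition above a set limit at 5 µM in the primary screen, cut at about 50% in these data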;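 note: plate controls were negative control wells for no effect and 2.5 mM tranylcypromine positive control for full effect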
The depositor's hits bear a star; . = no result given. Rows were chosen to be rich in hits. Some 27% of all compounds tested hit in one or more screens of this group.

SMILES	CYP2C9 inhib	CYP2C9 act	CYP2C19 act	Cav32 inh	CYP2C19 inh
Cc1c(NC(=O)CSc2nnc3sc4ccccc4n23)c(=O)n(-c2ccccc2)n1C	22	0.8	1	-2.2	2
Cc1ccc(CNC(=O)CCC(=O)c2cccs2)cc1	-35	1.3	0.1	0.46	85*
Cc1noc(NS(=O)(=O)c2ccc(NC(=O)c3ccc(Br)o3)cc2)c1C	9	0.9	1	0.86	-2
CCOc1ccc(N(CC(N)=O)S(=O)(=O)c2ccc(F)cc2)cc1	12	0.9	0.6	0.0034	37
O=C1OCC2=C1C(c1ccc3c(c1)OCO3)Sc1ccccc1N2 (stereo not drawn)	70*	0.3	0	-0.7	96*
COc1cccc(-c2n[nH]c(=S)n2Cc2ccco2)c1OC	36	0.6	0.7	0.2	33
CCOc1ccccc1N1CCN(Cc2ccco2)CC1	16	0.8	0.5	0.21	51*
O=C(NC1CCCCC1)C1CCCN(c2nnnn2-c2ccccc2)C1 (stereo not drawn)	38	0.6	0.5	0.67	55*
CC(O)(CC(=O)O)CC(=O)O	.	.	.	-0.0021	.
O=[N+]([O-])c1cccc(-n2nnnc2CN2CCCCCC2)c1	43	0.6	0.1	0.4	94*
CCC(C)[C@H](NC(=O)Nc1cccc(OC)c1)C(=O)OC (stereo partly drawn)	11	0.9	0.5	0.12	55*
C(/C=C/C=C/Nc1ccccc1)=Nc1ccccc1	-1	1	1	-5*	-1
CCN1c2ccccc2NC2C1C(C(C)=O)C(=O)N2c1ccc(Cl)cc1 (stereo not drawn)	79*	0.2	0.1	-2.3	92*
CCN(CC)S(=O)(=O)c1cccc(-c2nnc(SC(C)C(N)=O)n2CCc2ccccc2)c1 (stereo not drawn)	56*	0.4	0.5	1	46
O=C(CSc1nncs1)NCc1ccc2c(c1)OCO2	14	0.9	0.4	0.3	59*
Cc1ccc(Nc2ncnc3c2oc2ccccc23)cc1	32	0.7	0.5	.	53*
O=C(CCN1C(=O)COc2ccccc21)NCCCN1CCc2ccccc2C1	10	0.9	0.9	1	8
O=c1oc(-c2cccs2)nc2c1cnn2-c1ccccc1	7	0.9	1.1	-0.24	-15
C=CCn1c(SCC(=O)Nc2cccc(C)c2)nnc1-c1cnccn1	53*	0.5	0	-0.032	96*
CCOC(=O)C(/C=C(\C#N)C(=O)OCC)=C(/N)N1CCN(c2ccc(Cl)cc2)CC1	21	0.8	0.8	-0.54	18
CCOC(=O)CSc1nc(C)c(C(=O)OCC)s1	65*	0.3	0.6	0.63	38
c1cncc(-c2noc(CC3CCCCC3)n2)c1	-9	1.1	0.2	-0.91	80*
CC1(C)Cc2c(C#N)c(N3CCOCC3)nc(-c3ccccc3)c2CO1	.	.	.	-1.5	.
Cn1nnnc1SCC(=O)N1c2ccccc2Sc2ccc(Cl)cc21	36	0.6	0.3	.	75*
Cc1ccccc1C(=O)O/N=C1\CCS(=O)(=O)c2sccc21	2	1	1	1.8	3
SMILES	CYP2C9 inhib	CYP2C9 act	CYP2C19 act	Cav32 inh	CYP2C19 inh
COc1ccc(CNC(=O)C(c2ccco2)N(Cc2ccccc2)C(=O)Cc2cccs2)cc1 (stereo not drawn)	.	.	.	0.095	.
Cc1ccc(OC(=O)C(F)(F)F)c2c1NCCC2	15	0.9	0.6	0.97	36
O=C(O)[C@@H]1CCCC[C@@H]1C(=O)N1CCc2ccccc2C1CN1C(=O)c2ccccc2C1=O (stereo partly drawn)	-8	1.1	1.1	-0.07	-7
CC(C)OC(=O)CSc1nc(N)c(C#N)c(-c2cccs2)c1C#N	3	1	0.8	0.85	23
O=C(Nc1ccccc1C(=O)Nc1ccc2c(c1)OCO2)c1ccco1	97*	0	0.5	-0.16	51*
CCOC(=O)c1c(C)[nH]c(N=Nc2cccc(C)c2)c1C	93*	0.1	0.4	0.68	56*
CC12CCC(C(=O)NCCCn3ccnc3)(OC1=O)C2(C)C (stereo not drawn)	32	0.7	0.2	-1.1	76*
C=CCn1c(SCc2csc(C)n2)nc2sc3c(c2c1=O)CCC(C)C3 (stereo not drawn)	.	.	.	-0.79	.
Cc1ccc(-c2noc(CN(C(=O)CCCCCN3C(=O)c4ccccc4C3=O)C(C)C)n2)cc1	91*	0.1	0	-4.8*	96*
CN1C(=O)/C(=C/c2cn(CC(=O)N3CCCCC3)c3ccccc23)c2ccccc21	98*	0	0.2	-1.4	75*
COc1ccc(S(=O)(=O)Nc2cc3c4c(oc3c3ccccc23)CCCC4=O)cc1	82*	0.2	0.5	-0.073	46
COc1ccccc1CN1CCSCC1	6	0.9	0.8	-0.76	18
